Inconclusive results are not listed. Activity calls are given as the source filed them. Unless noted, calls come from the whole dose curve; as a rule, active = well fitted curve in the direction sought with a large enough effect in the repeat runs; inconclusive = weak or mixed curves; inactive = no such curve, though single readings can be large; an effect the other way counts as inactive or inconclusive.
Assays:
[1] = qHTS RealTime-Glo MT Cell Viability Assay in HepG2 cells - 32 hour (AID 1224877); note: nearly all actives have a fitted effect of over 55% in size
How it was run: (§1)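 HepG2 suspension premixed with RealTime-Glo reagents is plated at 600 cells per well and left 5 h at 37 C/5% CO2. Compounds in DMSO then go in, and bioluminescence reflecting viable cell number is recorded over 40 h.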

[2] = A CellTox Green Cytotoxicity Assay to monitor cytotoxicity in HepG2 cells - 24 hour (AID 1224878); note: nearly all actives have a fitted effect of over 45% in size
How it was run: (§2)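 Fluorescent DNA-binding dye, 600 HepG2 cells/well, 5 h preincubation then compound in DMSO; same plates read at 0–40 h, 37 C.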

[3] = A CellTox Green Cytotoxicity Assay to monitor cytotoxicity in HepG2 cells - 40 hour (AID 1224879); note: nearly all actives have a fitted effect of over 40% in size
How it was run: as §2

[4] = qHTS RealTime-Glo MT Cell Viability Assay in HEK293 cells - 0 hour (AID 1224880); note: top concentration of the series differs between compounds; nearly all actives have a fitted effect of over 45% in size
How it was run: (§3)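 Measured as luminescence from the same continuously cultured HEK293 wells at successive time points (0, 8, 16, 24, 32, 40 h) after compound addition. Reagent present from seeding; dosing at 5 h; incubation 37 C.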

[5] = A CellTox Green Cytotoxicity Assay to monitor cytotoxicity in HEK293 cells - 32 hour (AID 1224881); note: nearly all actives have a fitted effect of over 40% in size
How it was run: (§4)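 Homogeneous no-lysis format: HEK293 cell suspension mixed with CellTox Green reagent, seeded, incubated 5 h at 37 C/5% CO2, then dosed by pintool with compound in DMSO.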

[6] = A CellTox Green Cytotoxicity Assay to monitor cytotoxicity in HepG2 cells - 0 hour (AID 1224882); note: nearly all actives have a fitted effect of over 35% in size
How it was run: as §2

[7] = A CellTox Green Cytotoxicity Assay to monitor cytotoxicity in HepG2 cells - 32 hour (AID 1224883); note: nearly all actives have a fitted effect of over 50% in size
How it was run: as §2

[8] = qHTS RealTime-Glo MT Cell Viability Assay in HepG2 cells - 16 hour (AID 1224885); note: nearly all actives have a fitted effect of over 50% in size
How it was run: as §1

[9] = qHTS RealTime-Glo MT Cell Viability Assay in HEK293 cells - 8 hour (AID 1224887); note: top concentration of the series differs between compounds; nearly all actives have a fitted effect of over 50% in size
How it was run: as §3

[10] = A CellTox Green Cytotoxicity Assay to monitor cytotoxicity in HEK293 cells - 16 hour (AID 1224888); note: nearly all actives have a fitted effect of over 35% in size
How it was run: as §4

[11] = qHTS RealTime-Glo MT Cell Viability Assay in HepG2 cells - 0 hour (AID 1224889); note: nearly all actives have a fitted effect of over 50% in size
How it was run: as §1

[12] = A CellTox Green Cytotoxicity Assay to monitor cytotoxicity in HepG2 cells - 8 hour (AID 1224890); note: nearly all actives have a fitted effect of over 45% in size; note: potency is the fitted concentration of half-maximal effect
How it was run: as §2

[13] = qHTS assay to identify small molecule antagonists of the estrogen receptor alpha (ER-alpha) signaling pathway using the BG1 cell line in the presence of 0.1 nM 17-beta-estradiol - cell viability counter screen (AID 1259241); note: nearly all actives have a fitted effect of over 40% in size
How it was run: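 Live-cell protease activity (CellTiter-Fluor fluorescence, 30 min) was read in the same wells after VM7Luc4E2 cells had been exposed to compounds with 0.1 nM 17beta-estradiol for 22 hr at 37C.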

[14] = qHTS assay to identify small molecule antagonists of the androgen receptor (AR) signaling pathway using the MDA cell line in the presence of 0.5 nM R1881 - cell viability counter screen (AID 1259242); note: nearly all actives have a fitted effect of over 45% in size
How it was run: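 Human breast carcinoma MDA-kb2 cells, cultured without CO2, receive compounds alongside 0.5 nM (final) R1881 agonist. After 16 hr at 37C, viability is taken as live-cell protease signal.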

[15] = qHTS assay to identify small molecule HDAC inhibitors (AID 1259364); note: potency is the fitted concentration of half-maximal effect; for activity change, negative = inhibition: top concentration of the series differs between compounds
How it was run: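 After a 2 hr compound incubation (37C, 5% CO2), HCT-116 cells seeded at 1,500/well the day before received HDAC-Glo reagent; signal read as luminescence after 30 min at room temperature.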

[16] = qHTS assay to identify small molecule HDAC inhibitors - cell viability counter screen (AID 1259365)
How it was run: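 HCT-116 (wild type), 1,500 cells/well, overnight 37C/5% CO2; compound in DMSO 2hr; CellTiter-Glo 30min RT; luminescence read.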

[17] = qHTS RealTime-Glo MT Cell Viability Assay in HEK293 cells - 24 hour (AID 1224886)
How it was run: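 Reads taken at 0, 8, 16, 24, 32 and 40 h from the same wells. HEK293 cells (600/well) carried RealTime-Glo reagents from seeding, with compound added after a 5 h settle at 37 C.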

[18] = target: Estrogen receptor (Homo sapiens) (UniProt P03372); test: qHTS assay to identify small molecule antagonists of the estrogen receptor alpha (ER-alpha) signaling pathway using the BG1 cell line in the presence of 0.1 nM 17-beta-estradiol (AID 1259244); note: nearly all actives have a fitted effect of over 50% in size
Sequence of Estrogen receptor (Homo sapiens) (P03372 whole entry, looked up): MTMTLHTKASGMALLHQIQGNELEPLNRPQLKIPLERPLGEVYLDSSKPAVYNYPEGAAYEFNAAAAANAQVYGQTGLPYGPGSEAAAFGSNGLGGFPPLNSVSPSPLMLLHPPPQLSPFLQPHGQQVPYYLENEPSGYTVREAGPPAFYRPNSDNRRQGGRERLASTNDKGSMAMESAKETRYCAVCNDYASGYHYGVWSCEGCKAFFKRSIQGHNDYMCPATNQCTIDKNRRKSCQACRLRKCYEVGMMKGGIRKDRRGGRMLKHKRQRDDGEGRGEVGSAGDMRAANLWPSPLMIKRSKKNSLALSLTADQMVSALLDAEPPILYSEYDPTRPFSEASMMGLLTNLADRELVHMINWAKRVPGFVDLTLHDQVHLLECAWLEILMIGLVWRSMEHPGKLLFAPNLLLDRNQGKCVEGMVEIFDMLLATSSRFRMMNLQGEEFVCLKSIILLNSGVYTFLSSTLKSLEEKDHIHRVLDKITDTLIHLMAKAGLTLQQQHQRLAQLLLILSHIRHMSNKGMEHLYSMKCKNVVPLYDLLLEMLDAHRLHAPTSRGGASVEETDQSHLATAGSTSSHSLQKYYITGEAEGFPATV
How it was run: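 Seeding of stripped-serum-adapted VM7Luc4E2 cells, 24 h attachment, compound transfer, then 0.1 nM final 17beta-estradiol; after 22 h incubation, ONE-Glo reagent and luminescence reading.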

[19] = A CellTox Green Cytotoxicity Assay to monitor cytotoxicity in HEK293 cells - 8 hour (AID 1224884); note: nearly all actives have a fitted effect of over 35% in size
How it was run: as §4

[20] = qHTS assay to identify small molecule phospholipidosis (PLD) inducers (AID 1259344; active = well fitted curve in the direction sought with a large enough effect; an effect the other way counts as inactive or inconclusive)
How it was run: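 Read-out is LipidTOX Red fluorescence (ex 595/em 615) imaged in HepG2 cells after 24 h compound exposure at 37 C, with Hoechst nuclear counterstain (ex 352/em 461) allowing per-cell normalisation.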
% is set by controls: 0 for no effect and ±100 for the full control effect.

O=C(c1ccc2c(c1)C(=O)OC2=O)c1ccc2c(c1)C(=O)OC2=O
inactive: outcome [1] | Potency [2] | Potency [3] | outcome [4] | Potency [5] | Potency [6] | Potency [7] | outcome [8] | Potency [9] | Potency [10] | Potency [11] | Potency [12] | Potency [13] | Potency [14] | Potency [15] | outcome [16]

CC(C)C(=O)c1ccccc1
inactive: outcome [1] | Potency [2] | Potency [3] | outcome [4] | Potency [5] | Potency [6] | Potency [7] | outcome [8] | Potency [17] | Potency [9] | Potency [10] | Potency [12] | Potency [13] | Potency [14] | Potency [18] | outcome [16]

CC(C)CCCC(C)CC=O (stereo not drawn)
inactive: outcome [1] | Potency [2] | Potency [3] | outcome [4] | Potency [5] | Potency [6] | Potency [19] | outcome [8] | Potency [17] | Potency [9] | Potency [10] | Potency [11] | Potency [13] | Potency [14] | Potency [18] | Potency [15] | outcome [16]
active: Potency [12] 21.9 µM

CCCCCCCCCCCCCCCCI
inactive: activity change, negative = cytotoxic [1] 7.46% [at 15.8 µM] | cytotoxicity [2] -11% [at 15.8 µM] | cytotoxicity increase [3] -12.9% [at 15.8 µM] | activity change, negative = cytotoxicity [4] -2.88% [at 15.8 µM] | cytotoxicity increase [5] -8.24% [at 15.8 µM] | cytotoxicity [6] -4.1% [at 15.8 µM] | cytotoxicity increase [19] -6.52% [at 15.8 µM] | activity change, negative = cytotoxic [8] -8.4% [at 15.8 µM] | activity change, negative = cytotoxicity [17] -7.78% [at 15.8 µM] | activity change, negative = cytotoxicity [9] -0.789% [at 15.8 µM] | activity change [10] -4.25% [at 15.8 µM, stronger effect = higher value] | activity change, negative = cytotoxicity [11] -19.8% [at 15.8 µM] | cytotoxicity increase [12] -10.7% [at 15.8 µM] | activity change, negative = cytotoxicity [13] 7.96% [at 19 µM] | viability change, negative = cytotoxic [14] 2.57% [at 19 µM] | activity change, negative = cytotoxicity [16] -1.08% [at 19 µM]

C1=CCC(c2ccccc2)CC1 (stereo not drawn)
inactive: outcome [1] | Potency [2] | Potency [3] | outcome [4] | Potency [5] | Potency [6] | Potency [7] | outcome [8] | Potency [9] | Potency [10] | Potency [12] | Potency [13] | Potency [14] | Potency [15] | outcome [16]

CC(=O)c1ccc(OCC(=O)N2CCCCC2)cc1
inactive: outcome [1] | Potency [2] | Potency [3] | outcome [4] | Potency [5] | Potency [7] | Potency [19] | outcome [8] | Potency [17] | Potency [9] | Potency [10] | Potency [11] | Potency [12] | Potency [13] | Potency [14] | Potency [18] | outcome [20] | outcome [16]
active: Potency [15] 13.3 µM

Nc1c(NC/C=C\COc2cc(CN3CCCCC3)ccn2)c(=O)c1=O
inactive: activity change, negative = cytotoxic [1] 0.449% [at 15.8 µM] | cytotoxicity [2] -15.2% [at 15.8 µM] | cytotoxicity increase [3] -13.3% [at 15.8 µM] | activity change, negative = cytotoxicity [4] 11.6% [at 15.8 µM] | cytotoxicity increase [5] 6.07% [at 15.8 µM] | cytotoxicity [6] -10.4% [at 15.8 µM] | cytotoxicity increase [19] 3.26% [at 15.8 µM] | activity change, negative = cytotoxic [8] 3.45% [at 15.8 µM] | activity change, negative = cytotoxicity [17] 3.04% [at 15.8 µM] | activity change, negative = cytotoxicity [9] 1.9% [at 15.8 µM] | activity change [10] 3.09% [at 15.8 µM, stronger effect = higher value] | activity change, negative = cytotoxicity [11] 8.54% [at 15.8 µM] | cytotoxicity increase [12] -13.1% [at 15.8 µM] | activity change, negative = cytotoxicity [13] -19.8% [at 19 µM] | viability change, negative = cytotoxic [14] -4.94% [at 19 µM] | outcome [20] | activity change, negative = inhibition [15] -4.93% [at 19 µM] | activity change, negative = cytotoxicity [16] 4.37% [at 19 µM]

Nc1ccnc(=O)[nH]1
inactive: outcome [1] | Potency [2] | Potency [3] | outcome [4] | Potency [5] | Potency [6] | outcome [8] | Potency [17] | Potency [9] | Potency [10] | Potency [11] | Potency [12] | Potency [13] | Potency [14] | Potency [18] | Potency [15] | outcome [16]

CCCCCCCC/C=C\CCCCCCCC(=O)OC[C@@H](O)[C@H]1OC[C@H](O)[C@H]1O
inactive: outcome [1] | Potency [2] | Potency [3] | outcome [4] | Potency [5] | Potency [7] | Potency [19] | outcome [8] | Potency [17] | Potency [9] | Potency [10] | Potency [11] | Potency [12] | Potency [13] | Potency [14] | Potency [18] | outcome [20] | outcome [16]

O=C(O)c1ccccc1C(=O)Nc1ccc(S(=O)(=O)Nc2nccs2)cc1
inactive: outcome [1] | Potency [2] | Potency [3] | outcome [4] | Potency [5] | Potency [6] | Potency [19] | outcome [8] | Potency [17] | Potency [9] | Potency [10] | Potency [11] | Potency [12] | Potency [13] | Potency [14] | outcome [20] | Potency [15] | outcome [16]

CC(C)(C)NCCO
inactive: outcome [1] | Potency [2] | Potency [3] | outcome [4] | Potency [5] | Potency [6] | outcome [8] | Potency [17] | Potency [9] | Potency [10] | Potency [11] | Potency [12] | Potency [13] | Potency [14] | Potency [18] | Potency [15] | outcome [16]

CCCCCC1Nc2cc(C(F)(F)F)c(S(N)(=O)=O)cc2S(=O)(=O)N1 (stereo not drawn)
inactive: outcome [1] | Potency [2] | Potency [3] | outcome [4] | Potency [5] | Potency [7] | Potency [19] | outcome [8] | Potency [17] | Potency [9] | Potency [10] | Potency [11] | Potency [12] | Potency [13] | Potency [14] | Potency [18] | outcome [20] | Potency [15] | outcome [16]

CC(C)COC(=O)CC(C(=O)OCC(C)C)S(=O)(=O)O (stereo not drawn)
inactive: outcome [1] | Potency [2] | Potency [3] | outcome [4] | Potency [5] | Potency [7] | Potency [19] | outcome [8] | Potency [17] | Potency [9] | Potency [10] | Potency [11] | Potency [12] | Potency [13] | Potency [14] | Potency [18] | Potency [15] | outcome [16]

COc1ccc(NS(=O)(=O)c2ccc(N)cc2)nn1
inactive: outcome [1] | Potency [2] | Potency [3] | outcome [4] | Potency [5] | Potency [7] | Potency [19] | outcome [8] | Potency [17] | Potency [9] | Potency [10] | Potency [11] | Potency [12] | Potency [13] | Potency [14] | Potency [18] | outcome [20] | Potency [15] | outcome [16]

CCC(=O)c1ccc(O)cc1
inactive: outcome [1] | Potency [2] | Potency [3] | outcome [4] | Potency [5] | Potency [6] | Potency [19] | outcome [8] | Potency [17] | Potency [9] | Potency [10] | Potency [11] | Potency [12] | Potency [13] | Potency [14] | Potency [18] | outcome [20] | Potency [15] | outcome [16]
